# TLR4-MyD88 BLA: inhibitors of TLR4-MyD88 association in cells, primary screen, cell-based, HeLa CL3-4, BLA complementation, FRET ratio; AID 861, 2007; actives 0.18% (n = 200,000); HeLa CL3-4 TLR4/MyD88 BLA complementation; inhibition, % at 8.4 µM; in the data active = inhibition above about 25%
# TMEM16A inh: TMEM16A chloride channel inhibitors, primary screen, cell-based, HTS | Anoctamin-1 (Mus musculus), Q8BHY3 | AID 588511, 2011 | HEK293 TMEM16A/YFP iodide influx fluorescence, ionomycin | actives 1.2% (n = 310,000) | normalized B-score (activity score, 25-100; higher = stronger inhibition) at 10 µM;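 active = ratio plate-corrected score three or more library SD toward inhibition, starting fluorescence score within five deviations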;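 note: score derived from kinetic fluorescence span divided by baseline fluorescence per well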
# TLR9-MyD88 block: inhibitors of TLR9-MyD88 association in cells, primary screen, cell-based, CHO, BLA complementation, fluorescence; Toll-like receptor 9 (Homo sapiens) + Myeloid differentiation primary response protein …; CCF4 FRET ratio; inhibition, % at 4.98 µM; actives 0.21% (n = 340,000); AID 504734, 2011;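 active = inhibition above the mean over all tested compounds plus 3 SD, cut at about 21% in these data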
# TMEM16A act: TMEM16A chloride channel activators or potentiators, primary screen, cell-based, HTS; actives 0.3% (n = 340,000); B-score at 10 µM; Anoctamin-1 (Mus musculus), Q8BHY3; HEK293 TMEM16A/YFP-H148Q/I152L, iodide quench fluorescence; hits give low values; AID 623877, 2012;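 active = fluorescence-ratio B-score plate-corrected deviation score at least 3 library SD below zero, with starting fluorescence score within 5 deviations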;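 note: channel opened by trigger with iodide after compound preincubation; score built on the fluorescence ratio of max minus min over baseline; more negative score means more quench and so TMEM16A activation or potentiation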
# NOD2-RIPK2 inh: NOD2-RIPK2 binding disruptors in cells, primary screen, fluorescence, CHO cells, BLA complementation; CCF4 ratio; inhibition, % at 4.98 µM; actives 0.38% (n = 360,000); in the data active = inhibition above about 21%
# GRK2 inh: compounds blocking aptamer binding on GRK2 – biochemical, human GRK2, bead flow cytometry, HTS, primary screen; Beta-adrenergic receptor kinase 1 (Homo sapiens), P25098; FAM-aptamer displacement from GRK2; inhibition of aptamer binding, % at 10 µM; actives 0.59% (n = 330,000);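 active = inhibition of aptamer binding above 40%, roughly 3 SD of noise, on plates passing a quality check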;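 note: median bead fluorescence of bound FAM aptamer so fluorescent compounds give negative values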
# TMEM16A reconf: TMEM16A chloride channel inhibitors, confirmation, cell-based, re-confirmation. actives 39% (n = 2,300). shares compounds with TMEM16A inh. inhibition, % at 10 µM. HEK293 TMEM16A/YFP-H148Q, iodide quench fluorescence; ionomycin added to raise cell calcium;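 active = mean duplicate percent inhibition, scaled so buffer wells are 0 and the reference blocker 100, over three buffer SD above buffer mean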
# HEK293 Ca mobil: calcium mobilization in TMEM16A/YFP HEK293 cells, confirmation, counter-screen for TMEM16A inhibitor project; calcium response (% of ionomycin), % at 10 µM; shares compounds with TMEM16A inh; Fluo4 calcium mobilization; actives 2% (n = 2,300);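 active = duplicate-averaged calcium signal over 20% of the ionomycin maximum, relative to buffer baseline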;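 note: each well's signal is peak minus trough fluorescence divided by its pre-addition baseline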
# YFP-HEK293 quench: iodide YFP quench changes in parental YFP-HEK293, counter-screen for TMEM16A inhibitor project, cell-based; AID 652233, 2013; YFP ratio F(max-min)/F0 at 10 µM; 2,300 tested, under 10 active; shares compounds with TMEM16A inh; ionomycin;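 active = yellow fluorescent protein signal ratio exceeding the buffer control mean by over 5 SD of those controls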;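 note: ratio is mean of duplicate wells from kinetic YFP trace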
# ClC-1 rat inh: ClC-1 chloride channel inhibition, selectivity assay for TMEM16A inhibitor project, cell-based, voltage-dependent ClC-1; shares compounds with TMEM16A inh; CHO ClC-1-YFP, iodide influx fluorescence quench; iodide control reads 0, buffer control 100; ratio percent, % at 10 µM; 2,300 tested, under 10 active;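 active = duplicate-mean ratio percent above the mean of iodide-only control wells, which defines zero, plus 5 of their SD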;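 note: higher percent means stronger block of ClC-1 iodide influx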
# A number is an active result; n = inactive; x = no result given. Only some compounds are listed: those with a hit (about 2.2% of all), similar ones and a draw of the others.
SMILES,TLR4-MyD88 BLA,TMEM16A inh,TLR9-MyD88 block,TMEM16A act,NOD2-RIPK2 inh,GRK2 inh,TMEM16A reconf,HEK293 Ca mobil,YFP-HEK293 quench,ClC-1 rat inh
Cc1cc(C)c(S(=O)(=O)c2ccccc2C)c(OCCN(C)C)n1,x,n,n,n,n,n,x,x,x,x
Cc1cnc(C)c(Nc2nc(C(N)Cc3ccc(Cl)cc3)cs2)n1 (centres undefined),x,x,x,x,n,x,x,x,x,x
O=C(NC(CO)C(O)c1ccc([N+](=O)[O-])cc1)C(Cl)Cl (centres undefined),n,n,n,n,n,n,x,x,x,x
O=C(Cn1sc2ccccc2c1=O)Nc1ccccc1,x,x,n,x,n,x,x,x,x,x
C=CC[C@H](CC(=O)NCCO)C(=O)NC[C@@H](OC(=O)[C@H](CC=C)CC(=O)OC(C)(C)C)c1ccccc1,x,x,n,n,n,n,x,x,x,x
O=[N+]([O-])c1cc(Cl)cc(/C=N/NC(=S)Nc2ccc(S(=O)(=O)N3CCOCC3)cc2)c1O,x,25,n,n,n,n,70.0%,n,n,n
c1ccc(CN2CCN(c3ncnc4c3[nH]c3ccccc34)CC2)cc1,n,100,n,n,n,n,19%,n,n,n
Cc1ccc2c(c1)[nH]c1c(N3CCN(Cc4ccccc4)CC3)ncnc12,n,25,n,n,n,n,25%,n,n,n
Cc1nc2ccccc2n1CC(O)COCC1CC=CCC1 (centres undefined),n,100,n,n,n,n,n,n,n,n
CCOC(=O)C1=CCN(S(=O)(=O)c2ccccc2F)C1c1cccc(Cl)c1 (centres undefined),x,x,x,x,n,x,x,x,x,x
Clc1ccc(Cc2ccc(SCc3ccccc3)nn2)c(Cl)c1,n,25,n,n,n,n,n,n,n,n
O=C(O)CCN1C(=O)/C(=C/c2ccc(-c3nc4ccccc4s3)o2)SC1=S,n,n,n,n,n,n,x,x,x,x
COc1ccccc1C(=O)Nc1c2c(nn1-c1ccc([N+](=O)[O-])cc1)CS(=O)(=O)C2,x,n,n,n,n,n,x,x,x,x
Oc1ccc(C[C@H]2CNC(=S)N2CC2CCCN2C[C@H](Cc2ccccc2)N2C[C@H](Cc3ccc(O)cc3)N(CC3CCCCC3)C2=S)cc1 (some centres undefined),x,x,x,x,n,x,x,x,x,x
CC(C)CCNC(=O)[C@@H](Cc1ccccc1)NC(=O)CC[C@H]1O[C@@H](n2ccc(=O)[nH]c2=O)[C@H](O)[C@@H]1O,x,x,x,x,n,x,x,x,x,x
O=C(NCCCl)Nc1cccnc1Cl,n,n,n,n,n,n,x,x,x,x
O=C(O)CCCN1C(=O)/C(=C\c2ccc(-c3nc4ccccc4s3)o2)SC1=S,x,25,n,n,n,n,24%,n,n,n
CC1CCCC(NC(=O)C2CCN(S(=O)(=O)N3CCOCC3)CC2)C1C (centres undefined),n,25,n,n,n,n,n,n,n,n
C/C(=N\Nc1ccc([N+](=O)[O-])cc1)c1ccc(N)cc1,n,n,n,n,n,n,x,x,x,x
Cc1ccc(NC(=S)NNC(=O)c2cccc([N+](=O)[O-])c2)cc1Cl,x,25,n,n,n,n,23.5%,n,n,n
O=C(Nc1cccnc1)c1ccc(Cl)c(S(=O)(=O)N2CCc3ccccc32)c1,n,100,n,n,n,n,18%,n,n,n
CCSc1nc(C)cc(C)c1S(=O)(=O)c1ccccc1C,n,100,n,n,n,n,n,n,n,n
CCN(CC)S(=O)(=O)c1cc(C(=O)OCC(=O)Nc2cccc(S(=O)(=O)N(C)C)c2)ccc1F,n,25,n,n,n,n,n,n,n,n
COC(=O)[C@@]1(Sc2ccc(C)cc2)CC(=O)N(C(=O)c2ccccc2)[C@@H]1c1ccccc1,x,x,x,x,n,x,x,x,x,x
Cc1csc(=O)n1CCC(=O)NCc1ccc(F)cc1,x,x,n,n,n,n,x,x,x,x
SMILES,TLR4-MyD88 BLA,TMEM16A inh,TLR9-MyD88 block,TMEM16A act,NOD2-RIPK2 inh,GRK2 inh,TMEM16A reconf,HEK293 Ca mobil,YFP-HEK293 quench,ClC-1 rat inh
COc1ccc(N2CC(C(=O)Nc3ccccc3N3CCCC3)CC2=O)c(OC)c1 (centres undefined),x,n,n,n,n,n,x,x,x,x
CC(=O)n1cc([C@H]2C=C(C(=O)NCc3ccccc3)O[C@@H](OCc3ccc(CO)cc3)C2)c2ccccc21,n,n,n,n,n,n,x,x,x,x
COc1cccc(C(C)(O)c2nc(-c3cnn(C)c3)cs2)c1 (centres undefined),x,x,x,x,n,x,x,x,x,x
CCN(/C=N/c1sc2c(c1C#N)CCCCC2)CC,n,100,n,n,n,n,n,n,n,n
COCc1c(C(=O)N2CCN(c3ccc(C(F)(F)F)cn3)CC2)oc2ccccc12,n,n,n,n,n,n,x,x,x,x
CS(=O)(=O)c1ccc(Sc2nc3ccccc3[nH]2)c([N+](=O)[O-])c1,n,n,n,n,n,n,n,n,n,n
O=C(COC(=O)C1CC1)Nc1ncc(Cl)cc1Cl,x,n,n,n,n,n,x,x,x,x
O=C(CSc1nc2c(c(=O)[nH]1)CN(Cc1ccc(F)cc1)CC2)Nc1ccc(F)cc1,n,n,n,n,n,n,x,x,x,x
CC1CN(S(=O)(=O)c2ccc(Cl)c(S(=O)(=O)N3CC(C)OC(C)C3)c2)CC(C)O1 (centres undefined),n,100,n,n,n,n,n,n,n,n
COC(=O)[C@@]12CCCN1[C@H](c1ccc(-c3ccc(Cl)c(Cl)c3)cc1)[C@H]1C(=O)N(C)C(=O)[C@H]12,x,100,n,n,n,n,n,n,n,n
NC(Cc1ccc(F)cc1)c1csc(Nc2ccc(C(=O)c3ccccc3)cc2)n1 (centres undefined),x,x,x,x,n,x,x,x,x,x
O=S(=O)(c1cc(Br)ccc1Br)N1CCCCCC1,x,25,n,n,n,n,21.0%,n,n,n
O=C(Nc1ccc2c(c1)C(=O)N(CC1CCCO1)C2=O)c1ccc(Cl)c(Cl)c1 (centres undefined),n,100,n,n,n,n,51.5%,n,n,n
CC(C)CC(NS(=O)(=O)OCC(Cl)(Cl)Cl)c1ccccc1 (centres undefined),x,100,n,n,n,n,56.0%,n,n,n
Cc1ccc(NS(=O)(=O)c2sc3ccc(Cl)cc3c2C)cc1,x,100,x,n,n,n,n,n,n,n
